Data reported in PubChem BioAssay (NCATS).
Inconclusive results are not listed. Calls of active or inactive are those of the source. The call rests on the fitted dose curve; in most records, active means well fitted cell-killing curve with a large enough effect; inconclusive means small, poorly fitted or top-dose-only effect, or effect the other way; inactive means flat fitted curve, though single readings scatter. *1 amine or outer side, *2 acyl side, *3 side chain or, on linkers, in order; H or OH if unused. Where a SMILES comes first, the peptide text is derived from it. [ ]: non-standard residue; d: D form. X4 = CC(C)=CCc1cc(C(O)C(N[*:1])C(=O)[*:2])ccc1O

Tests used:
Assay in all cases: Primary qHTS to identify gynecologic anti-cancer compounds using libraries of approved drugs and bioactive compounds (AID 1345084); further: nearly all actives have a fitted effect of over 55% in size
C33A = conditions: Gynecologic cancer cell panel viability, ATPlite luminescence, 48 h; series mostly up to 57.5 µM
How it was run: (§1)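 Cells, 1,000 per well, were allowed to settle for 16 h at 37 C before compound addition. Five concentrations were tested for 48 h, and viability was read by ATPlite luminescence after 15 min at room temperature.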

CAOV3 = conditions: Gynecologic cancer cell panel viability, ATPlite luminescence, 48 h; series mostly up to 57.5 µM
How it was run: as §1

CASKI = conditions: Gynecologic cancer cell panel viability, ATPlite luminescence, 48 h; series mostly up to 57.5 µM
How it was run: as §1

Es-2 = conditions: Gynecologic cancer cell panel viability, ATPlite luminescence, 48 h; series mostly up to 57.5 µM
How it was run: as §1

HeLa = conditions: Gynecologic cancer cell panel viability, ATPlite luminescence, 48 h; series mostly up to 57.5 µM
How it was run: as §1

Hek293T = conditions: Gynecologic cancer cell panel viability, ATPlite luminescence, 48 h, control line for the selectivity index; series mostly up to 57.5 µM
How it was run: as §1

JEG-3 = conditions: Gynecologic cancer cell panel viability, ATPlite luminescence, 48 h; series mostly up to 57.5 µM
How it was run: as §1

OV90 = conditions: Gynecologic cancer cell panel viability, ATPlite luminescence, 48 h; series mostly up to 57.5 µM
How it was run: as §1

PA-1 = conditions: Gynecologic cancer cell panel viability, ATPlite luminescence, 48 h; series mostly up to 57.5 µM
How it was run: as §1

SKOV3 = conditions: Gynecologic cancer cell panel viability, ATPlite luminescence, 48 h; series mostly up to 57.5 µM
How it was run: as §1

Tov-21-G = conditions: Gynecologic cancer cell panel viability, ATPlite luminescence, 48 h; series mostly up to 57.5 µM
How it was run: as §1

Tov112D = conditions: Gynecologic cancer cell panel viability, ATPlite luminescence, 48 h; series mostly up to 57.5 µM
How it was run: as §1
On the % scale 0 is the no-effect control and ±100 the full control effect.

CC1(C=O)CC[C@]2(C(=O)O[C@@H]3O[C@H](CO)[C@@H](O)[C@H](O)[C@H]3O)CC[C@]3(C)C(=CCC4[C@@]5(C)C[C@H](O)[C@H](O[C@@H]6OC[C@@H](O)[C@H](O)[C@H]6O)[C@@](C)(CO)C5CC[C@]43C)C2C1 (stereo not given in full)
inactive: activity change, negative = cytotoxicity (C33A) -2.32% [at 11.6 µM] | activity change, negative = cytotoxicity (CAOV3) -2.27% [at 11.6 µM] | activity change, negative = cytotoxicity (CASKI) 0.835% [at 11.6 µM] | activity change, negative = cytotoxicity (Es-2) -7.22% [at 11.6 µM] | activity change, negative = cytotoxicity (HeLa) -5.1% [at 11.6 µM] | activity change, negative = cytotoxicity (Hek293T) -2.72% [at 11.6 µM] | activity change, negative = cytotoxicity (JEG-3) 12.1% [at 11.6 µM] | activity change, negative = cytotoxicity (OV90) 9.96% [at 11.6 µM] | activity change, negative = cytotoxicity (PA-1) -2% [at 11.6 µM] | activity change, negative = cytotoxicity (SKOV3) 1.41% [at 11.6 µM] | activity change, negative = cytotoxicity (Tov-21-G) -1.76% [at 11.6 µM] | activity change, negative = cytotoxicity (Tov112D) -0.249% [at 11.6 µM]

C=C[C@H]1[C@H](O[C@@H]2O[C@H](CO)[C@@H](O)[C@H](O)[C@H]2O)OC=C(C(=O)OC)[C@H]1C/C=C(/C=O)[C@@H]1C(C(=O)OC)=CO[C@@H](O[C@@H]2O[C@H](CO)[C@@H](O)[C@H](O)[C@H]2O)[C@@H]1C=C
inactive: Potency (C33A) | Potency (CAOV3) | Potency (CASKI) | Potency (Es-2) | Potency (HeLa) | Potency (Hek293T) | Potency (JEG-3) | Potency (OV90) | Potency (PA-1) | Potency (SKOV3) | Potency (Tov-21-G) | Potency (Tov112D)

CC12CCC(OC3OC(CO)C(O)C(OC4OC(CO)C(O)C(O)C4O)C3O)CC1=CCC1C2CCC2(C)/C(=C3/COC(=O)C3)CCC12O (stereo not given)
inactive: Potency (C33A) | Potency (CAOV3) | Potency (CASKI) | Potency (Es-2) | Potency (HeLa) | Potency (Hek293T) | Potency (JEG-3) | Potency (OV90) | Potency (PA-1) | Potency (SKOV3) | Potency (Tov-21-G)

CC1(C)CC[C@]2(C(=O)O[C@@H]3O[C@H](CO)[C@@H](O)[C@H](O)[C@H]3O)CC[C@]3(C)C(=CCC4[C@@]5(C)CC[C@H](O[C@@H]6O[C@H](C(=O)O)[C@@H](O)[C@H](O[C@@H]7O[C@H](CO)[C@H](O)[C@H](O)[C@H]7O)[C@H]6O)C(C)(C)C5CC[C@]43C)C2C1 (stereo not given in full)
inactive: activity change, negative = cytotoxicity (C33A) -1.04% [at 11.6 µM] | activity change, negative = cytotoxicity (CAOV3) 0.89% [at 11.6 µM] | activity change, negative = cytotoxicity (CASKI) -0.547% [at 11.6 µM] | activity change, negative = cytotoxicity (Es-2) -0.756% [at 11.6 µM] | activity change, negative = cytotoxicity (HeLa) -6.39% [at 11.6 µM] | activity change, negative = cytotoxicity (Hek293T) 7.67% [at 11.6 µM] | activity change, negative = cytotoxicity (JEG-3) 4.29% [at 11.6 µM] | activity change, negative = cytotoxicity (OV90) 1.32% [at 11.6 µM] | activity change, negative = cytotoxicity (PA-1) -14.7% [at 11.6 µM] | activity change, negative = cytotoxicity (SKOV3) 12.6% [at 11.6 µM] | activity change, negative = cytotoxicity (Tov-21-G) -0.142% [at 11.6 µM] | activity change, negative = cytotoxicity (Tov112D) -2.13% [at 11.6 µM]

C[C@@H]1C(=O)O[C@H]2[C@@H](O)C34[C@H]5C[C@@H](C(C)(C)C)C36[C@@H](OC(=O)[C@@H]6O)O[C@@]4(C(=O)O5)[C@@]12O (stereo not given in full)
inactive: Potency (C33A) | Potency (CAOV3) | Potency (CASKI) | Potency (Es-2) | Potency (HeLa) | Potency (Hek293T) | Potency (JEG-3) | Potency (OV90) | Potency (PA-1) | Potency (SKOV3) | Potency (Tov-21-G) | Potency (Tov112D)

COC1C(CO)OC(n2cnc3c(=O)[nH]cnc32)C1O (stereo not given)
inactive: Potency (C33A) | Potency (CAOV3) | Potency (CASKI) | Potency (Es-2) | Potency (HeLa) | Potency (Hek293T) | Potency (JEG-3) | Potency (OV90) | Potency (PA-1) | Potency (SKOV3) | Potency (Tov-21-G) | Potency (Tov112D)

C=C(C)C1CC[C@]2(C(=O)O)CC[C@]3(C(=O)O)[C@H](CCC4[C@@]5(C)CC[C@H](O)C(C)(C)C5CC[C@]43C)C12 (stereo not given in full)
inactive: Potency (C33A) | Potency (CAOV3) | Potency (CASKI) | Potency (Es-2) | Potency (HeLa) | Potency (Hek293T) | Potency (JEG-3) | Potency (OV90) | Potency (PA-1) | Potency (SKOV3) | Potency (Tov-21-G) | Potency (Tov112D)

CC(C)=CCc1cc(C(O)C2NC(=O)CNC(=O)C(Cc3c[nH]c4ccccc34)NC(=O)C3CCCN3C(=O)CNC(=O)C(C(C)C)NC(=O)CNC2=O)ccc1O (stereo not given) (cyclo(G[X4]GVGPW); configuration not given here)
inactive: activity change, negative = cytotoxicity (C33A) 7.59% [at 11.6 µM] | activity change, negative = cytotoxicity (CAOV3) -21.2% [at 11.6 µM] | activity change, negative = cytotoxicity (CASKI) -0.505% [at 11.6 µM] | activity change, negative = cytotoxicity (Es-2) 0.641% [at 11.6 µM] | activity change, negative = cytotoxicity (HeLa) 5.32% [at 11.6 µM] | activity change, negative = cytotoxicity (Hek293T) -0.92% [at 11.6 µM] | activity change, negative = cytotoxicity (JEG-3) 7.66% [at 11.6 µM] | activity change, negative = cytotoxicity (OV90) 5.8% [at 11.6 µM] | activity change, negative = cytotoxicity (PA-1) -1.16% [at 11.6 µM] | activity change, negative = cytotoxicity (SKOV3) 0% [at 11.6 µM] | activity change, negative = cytotoxicity (Tov-21-G) -4.16% [at 11.6 µM] | activity change, negative = cytotoxicity (Tov112D) -6.73% [at 11.6 µM]

CC(O)/C=C/C1(O)C(C)C(O[C@@H]2O[C@H](CO)[C@@H](O)[C@H](O)[C@H]2O)C(O)CC1(C)C (stereo not given in full)
inactive: Potency (C33A) | Potency (CAOV3) | Potency (CASKI) | Potency (Es-2) | Potency (HeLa) | Potency (Hek293T) | Potency (JEG-3) | Potency (OV90) | Potency (PA-1) | Potency (SKOV3) | Potency (Tov-21-G) | Potency (Tov112D)

C=C(C)C1Cc2cc(C(=O)OC3OC(CO)C(O)C(O)C3O)ccc2O1 (stereo not given)
inactive: Potency (C33A) | Potency (CAOV3) | Potency (CASKI) | Potency (Es-2) | Potency (HeLa) | Potency (Hek293T) | Potency (JEG-3) | Potency (OV90) | Potency (PA-1) | Potency (SKOV3) | Potency (Tov-21-G) | Potency (Tov112D)

CC1OC(OC2C(CO)OC(OCC3OC(OC(=O)C45CCC(C)(C)CC4C4=CCC6C7(C)CCC(OC8OC(CO)C(O)C(OC9OC(CO)C(O)C(O)C9O)C8O)C(C)(C)C7CCC6(C)C4(C)CC5)C(O)C(O)C3O)C(O)C2O)C(O)C(O)C1OC1OC(CO)C(O)C(O)C1O (stereo not given)
inactive: activity change, negative = cytotoxicity (C33A) -0.229% [at 6.55 µM] | activity change, negative = cytotoxicity (CAOV3) -14.1% [at 6.55 µM] | activity change, negative = cytotoxicity (CASKI) 8.74% [at 6.55 µM] | activity change, negative = cytotoxicity (Es-2) 5.26% [at 6.55 µM] | activity change, negative = cytotoxicity (HeLa) 3.66% [at 6.55 µM] | activity change, negative = cytotoxicity (Hek293T) 13.1% [at 6.55 µM] | activity change, negative = cytotoxicity (JEG-3) 7.02% [at 6.55 µM] | activity change, negative = cytotoxicity (OV90) 6.18% [at 6.55 µM] | activity change, negative = cytotoxicity (PA-1) 2.62% [at 6.55 µM] | activity change, negative = cytotoxicity (SKOV3) 13.6% [at 6.55 µM] | activity change, negative = cytotoxicity (Tov-21-G) 3.67% [at 6.55 µM] | activity change, negative = cytotoxicity (Tov112D) -6.51% [at 6.55 µM]

CC(C)C(N)C(=O)OCCOCn1cnc2c(=O)[nH]c(N)nc21 (stereo not given)
inactive: Potency (C33A) | Potency (CAOV3) | Potency (CASKI) | Potency (Es-2) | Potency (HeLa) | Potency (Hek293T) | Potency (JEG-3) | Potency (OV90) | Potency (PA-1) | Potency (SKOV3) | Potency (Tov-21-G) | Potency (Tov112D)

CC1=C2C3OC(=O)C(C)C3(O)CCC2(C)CCC1O (stereo not given)
inactive: Potency (C33A) | Potency (CAOV3) | Potency (CASKI) | Potency (Es-2) | Potency (HeLa) | Potency (Hek293T) | Potency (JEG-3) | Potency (OV90) | Potency (PA-1) | Potency (SKOV3) | Potency (Tov-21-G) | Potency (Tov112D)
